Where “and” joins values, the source holds several entries; their conditions need not be identical. Identical values can stand only once. Results filed as inconclusive are left out. Calls of active or inactive are those of the source. Unless noted, calls come from the whole dose curve; as a rule, active = well fitted curve in the direction sought with a large enough effect; inconclusive = small, poorly fitted or top-dose-only effect, or another doubt; inactive = no such curve, though single readings can be large; an effect the other way counts as inactive or inconclusive.
What was measured:
[1] = Cellular Toxicity (caspase-3) HUV-EC-C (AID 656);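 note: 0% = DMSO basal and 100% = 100 µM tamoxifen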
Procedure, shortened: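 Luminescent caspase-3/7 activation (aminoluciferin substrate cleavage) in HUV-EC-C cells after 16 hr compound exposure, 37°C. Signal normalized to DMSO basal and 100 uM tamoxifen as 100%; AC50 from concentration-response fitted with the Hill equation.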

[2] = Cellular Toxicity (caspase-3) SHSY5Y (AID 657)
Procedure, shortened: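 Luminescent caspase-3/7 readout (aminoluciferin release) in SH-SY5Y cells after 16 h compound exposure in complete medium. Activity scaled between DMSO basal and 10 uM staurosporine as 100%; concentration-response fitted to Hill equation for AC50.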

[3] = Cellular Toxicity (caspase-3) BJ (AID 658);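 note: 0% = DMSO basal and 100% = 10 µM staurosporine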
Procedure, shortened: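 BJ human foreskin fibroblasts, 1000 cells/well, treated 16 hours at 37 °C in complete medium; caspase 3/7 activity by Caspase-Glo luminescence after 1 hr at room temperature. Normalized to DMSO and 10 uM staurosporine; AC50 from Hill fits.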

[4] = Cellular Toxicity (caspase-3) MRC-5 (AID 659);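 note: 0% = DMSO basal and 100% = 10 µM staurosporine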
Procedure, shortened: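 MRC-5 human normal lung fibroblasts, 1500 cells/well, treated 16 h at 37 °C in complete medium. Caspase 3/7 measured by Caspase-Glo luminescence after 1 h at room temperature. Normalized to DMSO and 10 uM staurosporine; AC50 from Hill fit.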

[5] = qHTS assay for small molecule agonists of retinoid X receptor alpha signaling (AID 588544; calls by dose curve;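 for activation: 0% = DMSO basal wells and 100% = reference agonist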); conditions: HEK293T RXRa-UAS-bla, beta-lactamase reporter, 18 h; 530 nm emission
[6] = target: Retinoic acid receptor RXR-alpha (Homo sapiens) (UniProt P19793); experiment: as above
Sequence of Retinoic acid receptor RXR-alpha (Homo sapiens) (P19793 whole entry, looked up): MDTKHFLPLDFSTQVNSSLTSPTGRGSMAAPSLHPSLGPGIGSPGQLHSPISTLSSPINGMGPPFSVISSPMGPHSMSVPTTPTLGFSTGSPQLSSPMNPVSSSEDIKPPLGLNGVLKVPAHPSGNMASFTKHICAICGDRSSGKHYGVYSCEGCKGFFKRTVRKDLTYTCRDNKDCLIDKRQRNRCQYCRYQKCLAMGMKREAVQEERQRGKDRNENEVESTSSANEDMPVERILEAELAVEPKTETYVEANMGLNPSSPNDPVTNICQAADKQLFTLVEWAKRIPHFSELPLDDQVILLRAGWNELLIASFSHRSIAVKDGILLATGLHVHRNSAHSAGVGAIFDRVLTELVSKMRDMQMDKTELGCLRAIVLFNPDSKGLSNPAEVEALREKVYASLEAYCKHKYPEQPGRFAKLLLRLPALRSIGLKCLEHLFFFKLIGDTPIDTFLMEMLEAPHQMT

[7] = target: Thyroid hormone receptor beta (Homo sapiens) (UniProt P10828); experiment: qHTS assay for small molecule agonists of thyroid hormone receptor beta signaling (AID 588545; calls by dose curve;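 note: 0% = DMSO only and 100% = 10 nM T3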)
Sequence of Thyroid hormone receptor beta (Homo sapiens) (P10828 whole entry, looked up): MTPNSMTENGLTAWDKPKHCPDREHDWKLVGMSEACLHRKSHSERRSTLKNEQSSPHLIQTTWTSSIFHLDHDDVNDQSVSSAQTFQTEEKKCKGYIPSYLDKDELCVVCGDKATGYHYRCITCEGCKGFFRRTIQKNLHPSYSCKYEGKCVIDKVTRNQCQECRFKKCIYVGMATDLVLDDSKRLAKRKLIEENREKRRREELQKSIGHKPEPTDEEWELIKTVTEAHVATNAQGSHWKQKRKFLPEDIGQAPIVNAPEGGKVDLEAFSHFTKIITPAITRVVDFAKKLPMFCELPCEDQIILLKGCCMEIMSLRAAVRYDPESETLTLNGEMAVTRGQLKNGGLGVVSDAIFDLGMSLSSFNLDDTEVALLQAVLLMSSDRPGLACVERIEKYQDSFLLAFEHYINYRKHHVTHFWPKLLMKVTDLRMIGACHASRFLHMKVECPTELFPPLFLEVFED
Procedure, shortened: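 Stimulation of a TR-driven beta-lactamase reporter was quantified in GripTite HEK 293 cells. Compound series ran for 18 hrs; curves were normalized to T3 and DMSO controls and fitted to yield EC50.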

[8] = qHTS assay for small molecule antagonists of retinoid X receptor alpha signaling (AID 588546; active = well fitted inhibition curve with a large enough effect in the signal ratio, with a control signal flat, not every such curve was filed as active; the % refers to the signal ratio;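 note: cells stimulated with 9-cis-retinoic acid as agonist; % is set by controls: 0 for no effect and ±100 for the full control effect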); conditions: HEK293T RXRa-UAS-bla, beta-lactamase ratio, antagonist mode; measured here: W530 green channel, cytotoxicity proxy
Procedure, shortened: (§1)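 Beta-lactamase reporter inhibition, read as CCF4 fluorescence ratio (ex 405, em 460/530 nm) after 2 h at RT. HEK293T UAS-bla cells, 2500/well, were stimulated with 9-cis-RA at 500 or 100 nM final alongside test compound for 18 h at 37 C.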

[9] = target: Retinoic acid receptor RXR-alpha (Homo sapiens) (UniProt P19793); experiment: as above; conditions: HEK293T RXRa-UAS-bla, beta-lactamase ratio, antagonist mode
Procedure, shortened: as §1

[10] = target: Thyroid hormone receptor beta (Homo sapiens) (UniProt P10828); experiment: qHTS assay for small molecule antagonists of thyroid hormone receptor beta signaling (AID 588547; active = well fitted inhibition curve with a large enough effect in the signal ratio, with a control signal flat, not every such curve was filed as active; the % refers to the signal ratio;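 note: cells stimulated with 0.4 nM T3 agonist during compound exposure; series mostly up to about 77 µM; % is set by controls: 0 for no effect and ±100 for the full control effect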); conditions: TR-UAS-bla HEK293, beta-lactamase ratio, antagonist mode, 18 h
Procedure, shortened: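 TR-UAS-bla GripTite HEK293 cells in 2% charcoal/dextran FBS medium; compounds 0.59 nM to 92 uM with T3 at 0.4nM final, 18 h at 37 C. Beta-lactamase read by CCF4 fluorescence (460/530 nm); Hill fits gave IC50 and efficacy.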

[11] = qHTS assay for small molecule agonists of the antioxidant response element (ARE) signaling pathway (AID 651741; active = well fitted activation curve with a large enough effect in the signal ratio; the % refers to the signal ratio; note: potency is the fitted concentration of half-maximal effect)
Procedure, shortened: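 CellSensor ARE-bla HepG2 cells (2,000/well) carrying ARE-driven beta-lactamase, exposed 16 h at 37 C. LiveBLAzer B/G FRET substrate added for 2 h at room temperature; fluorescence intensity read.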

[12] = qHTS assay for small molecule activators of the p53 signaling pathway (AID 651743; active = well fitted activation curve with a large enough effect in the signal ratio, not every such curve was filed as active; the % refers to the signal ratio; note: potency is the fitted concentration of half-maximal effect); conditions: HCT-116 p53RE-bla, beta-lactamase FRET ratio, 16 h; activation: stronger effect = higher value
Procedure, shortened: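 p53RE-bla HCT-116 cells carrying a beta-lactamase reporter under p53 response elements were exposed to compounds for 16 hours at 37 C. Reporter activity read as fluorescence after 2 hours at room temperature with LiveBLAzer B/G FRET substrate.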

[13] = qHTS assay for small molecule activators of the nuclear factor-kappa B (NF-kB) signaling pathway (AID 651749; active = well fitted activation curve with a large enough effect in the signal ratio; the % refers to the signal ratio; note: series mostly up to about 77 µM; % of control where 0% means no effect); conditions: NF-kB-bla ME-180 cells, beta-lactamase FRET ratio, 16 h; activation: stronger effect = higher value
Procedure, shortened: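 NF-kB-bla ME-180 cells carrying a beta-lactamase reporter under an NF-kB response element, 2,000 cells/well, exposed to compound for 16 hr at 37C; FRET-based beta-lactamase fluorescence read-out of pathway activation.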

[14] = qHTS assay for small molecule disruptors of the mitochondrial membrane potential - 1 hr assay (AID 651754; calls by dose curve; note: potency is the fitted concentration of half-maximal effect; nearly all actives have a fitted effect of over 35% in size)
Procedure, shortened: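 HepG2 cells, attached overnight, were exposed to compound for 1 hr at 37C, then stained 30 min with a potentiometric dye. Ratio of red aggregate (590nm) to green monomer (535nm) fluorescence reports membrane potential; collapse shifts signal toward green.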

[15] = qHTS assay for small molecule disruptors of the mitochondrial membrane potential - 5 hr assay (AID 651755; calls by dose curve; note: potency is the fitted concentration of half-maximal effect; nearly all actives have a fitted effect of over 40% in size)
Procedure, shortened: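 HepG2 cells (2,000/well), attached overnight, exposed to compound 5 hr at 37C, then Mito-MPS dye 30 min. Fluorescence read for monomers (490/535 nm) and aggregates (540/590 nm).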

[16] = target: Tumor necrosis factor (Homo sapiens) (UniProt P01375); experiment: qHTS assay to identify small molecules that stimulate Tumor Necrosis Factor-alpha (TNF-alpha) secretion (AID 651757; active = well fitted curve in the direction sought with a large enough effect in the signal ratio; the % refers to the signal ratio; note: 0% is about no effect)
Sequence of Tumor necrosis factor (Homo sapiens) (P01375 whole entry, looked up): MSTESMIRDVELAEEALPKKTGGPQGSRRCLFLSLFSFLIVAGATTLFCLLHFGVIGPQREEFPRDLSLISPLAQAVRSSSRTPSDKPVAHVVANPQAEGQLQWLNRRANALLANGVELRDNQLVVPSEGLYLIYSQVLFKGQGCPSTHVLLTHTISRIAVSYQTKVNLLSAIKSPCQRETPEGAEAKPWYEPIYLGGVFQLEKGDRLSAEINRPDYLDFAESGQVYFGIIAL
Procedure, shortened: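 THP-1 cells (3000/well) exposed to compounds 17 hrs at 37 C. Secreted TNF-alpha detected by HTRF with cryptate- and XL665-labeled anti-TNF-alpha antibodies after 3 hr at room temperature.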

[17] = qHTS assay for environmental chemicals that activate the Aryl hydrocarbon Receptor (AhR) signaling pathway (AID 651777); conditions: 1A2-DRE human hepatoma cells, luciferase, 24 h; activation: stronger effect = higher value; note: potency is the fitted concentration of half-maximal effect; nearly all actives have a fitted effect of over 15% in size
Procedure, shortened: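 Induction of CYP1A2 transcription through AhR is detected by luciferase in 1A2-DRE hepatoma cells. Compounds or DMSO act for 24 hr at 37 C before a 30 min One-Glo step at room temperature.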

[18] = target: Peroxisome proliferator-activated receptor alpha (Homo sapiens) (UniProt Q07869); experiment: qHTS assay for small molecule agonists of the peroxisome proliferator-activated receptor alpha (PPARalpha) signaling pathway (AID 651778); conditions: PathHunter PPARalpha complementation, chemiluminescence, 6 h; stronger effect = higher value; note: % of control where 0% means no effect
Sequence of Peroxisome proliferator-activated receptor alpha (Homo sapiens) (Q07869 whole entry, looked up, the tested form may be a part): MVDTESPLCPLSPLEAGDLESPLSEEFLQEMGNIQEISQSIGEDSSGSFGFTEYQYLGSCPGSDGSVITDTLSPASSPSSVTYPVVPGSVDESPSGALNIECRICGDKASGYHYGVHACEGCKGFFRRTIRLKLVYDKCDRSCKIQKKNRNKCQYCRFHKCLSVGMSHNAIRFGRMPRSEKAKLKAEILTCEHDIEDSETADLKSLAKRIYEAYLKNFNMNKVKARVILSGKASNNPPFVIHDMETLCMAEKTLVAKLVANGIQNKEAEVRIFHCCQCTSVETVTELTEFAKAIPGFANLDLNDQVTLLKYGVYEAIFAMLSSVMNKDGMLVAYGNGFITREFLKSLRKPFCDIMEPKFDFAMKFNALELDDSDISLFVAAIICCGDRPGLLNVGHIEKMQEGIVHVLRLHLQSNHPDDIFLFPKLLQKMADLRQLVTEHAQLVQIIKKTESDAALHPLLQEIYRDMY
Procedure, shortened: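 Enzyme-fragment complementation assay in which ligand-bound PPARalpha translocates and forms an active enzyme that generates chemiluminescence. Cells were plated overnight, exposed to compound for 6 hr at 37 C, and then given detection reagent for 60 min at room temperature.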

[19] = target: Nuclear receptor ROR-gamma (Homo sapiens) (UniProt P51449); experiment: qHTS assay for small molecule antagonists of the retinoid-related orphan receptor gamma (ROR-gamma) signaling pathway (AID 651802); note: potency is the fitted concentration of half-maximal effect; nearly all actives have a fitted effect of over 60% in size
Sequence of Nuclear receptor ROR-gamma (Homo sapiens) (P51449 whole entry, looked up): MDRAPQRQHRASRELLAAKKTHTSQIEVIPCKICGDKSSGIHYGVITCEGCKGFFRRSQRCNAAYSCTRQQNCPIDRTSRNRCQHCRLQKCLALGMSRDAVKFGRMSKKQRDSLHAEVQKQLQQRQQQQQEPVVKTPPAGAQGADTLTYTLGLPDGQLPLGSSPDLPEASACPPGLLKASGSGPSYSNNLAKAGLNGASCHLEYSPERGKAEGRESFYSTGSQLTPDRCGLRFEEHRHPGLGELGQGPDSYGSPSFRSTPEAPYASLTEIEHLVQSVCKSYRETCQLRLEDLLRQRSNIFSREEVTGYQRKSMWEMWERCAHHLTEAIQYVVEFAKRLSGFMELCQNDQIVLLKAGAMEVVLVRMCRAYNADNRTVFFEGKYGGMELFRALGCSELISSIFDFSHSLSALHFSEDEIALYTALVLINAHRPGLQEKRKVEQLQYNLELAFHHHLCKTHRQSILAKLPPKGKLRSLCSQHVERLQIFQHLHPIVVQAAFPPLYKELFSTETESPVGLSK
Procedure, shortened: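 CHO cells with TET-inducible ROR-gamma and RORE-luciferase reporter, dosed then doxycycline-induced. After 16 h at 37C, One-Glo luminescence read; decreased signal indicates antagonism.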

[20] = target: Nuclear receptor subfamily 1 group I member 2 (Rattus norvegicus) (UniProt Q9R1A7); experiment: qHTS assay for small molecule activators of the rat pregnane X receptor (rPXR) signaling pathway (AID 651751; call rule not given here; note: 0% is about no effect); conditions: rPXR reporter cells, luciferase (One-Glo), 24 h
Sequence of Nuclear receptor subfamily 1 group I member 2 (Rattus norvegicus) (Q9R1A7 whole entry, looked up): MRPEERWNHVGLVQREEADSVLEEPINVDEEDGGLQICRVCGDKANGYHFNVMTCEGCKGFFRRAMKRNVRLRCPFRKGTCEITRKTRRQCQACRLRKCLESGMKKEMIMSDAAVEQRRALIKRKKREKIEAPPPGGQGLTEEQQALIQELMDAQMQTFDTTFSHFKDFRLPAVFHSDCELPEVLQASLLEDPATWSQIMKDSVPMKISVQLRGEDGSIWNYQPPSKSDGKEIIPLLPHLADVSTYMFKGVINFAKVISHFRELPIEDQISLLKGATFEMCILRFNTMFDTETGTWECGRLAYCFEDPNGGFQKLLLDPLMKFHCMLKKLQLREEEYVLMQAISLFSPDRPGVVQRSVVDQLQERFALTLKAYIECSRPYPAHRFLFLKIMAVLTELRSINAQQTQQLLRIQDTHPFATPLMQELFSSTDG

Oc1c(Cl)c(Cl)c(Cl)c(Cl)c1Cl
-15.3% and -8.92%: max response [8]
19.6%: max response [5]
active: Potency [11] 26.6 µM and 24.3 µM | Potency [12] 22.4 µM and 39.8 µM | Potency [14] 42.2 µM | Potency [15] 42.2 µM | Potency [17] 44.7 µM and 39.8 µM | Potency [19] 16.8 µM
inactive: outcome [1] | outcome [2] | outcome [3] | outcome [4] | outcome [6] | Potency [7] | max response [9] 12.8% and -17.7% | activity change % (negative = inhibition) [10] -4.36% | activation [13] -1.59% | outcome [16] | max response [18] 18.2% and 10.1% | max response [20] -11.9% and -10.8%
